The record followed here is PubChem BioAssay (NCATS).

Test [1] is described as follows: AP1 Signaling Pathway (AID 357; active means well fitted curve in either direction with a large enough effect, not every such curve was filed as active;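 further: ME-180 reporter cells stimulated with EGF at its EC50 level; on the % scale 0 is the no-effect control and ±100 the full control effect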). An outline of the steps: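 Read-out was the 460nm/530nm emission ratio (excitation 405nm) after CCF4 loading for 2.5 hours at room temperature. Cells carried an AP-1-driven beta-lactamase reporter, were stimulated with EC50 EGF plus compound for 5 hours, and AC50 values came from titrations.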
A short description of test [2]: NFAT Signaling Pathway (AID 444; active means well fitted curve in either direction with a large enough effect, not every such curve was filed as active;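 further: carbachol stimulus at about its EC50 of 1 µM final; on the % scale 0 is the no-effect control and ±100 the full control effect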). The following applies: Jurkat NFAT-bla M1, carbachol, beta-lactamase ratio, 5 h; at 17.2 µM (top of the series) unless noted. Summed up:
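Jurkat cells carrying an NFAT-driven β-lactamase reporter and co-transfected muscarinic M1 receptor were treated with compound plus carbachol (1 uM final, an EC50 level) for 5 h at 37 °C. CCF4 loading followed for 1 h at RT; 460/530 nm ratio gave %activity.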

Test [3] in a line: Stat Signaling Pathway (AID 446; active means well fitted curve in either direction with a large enough effect, not every such curve was filed as active;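 further: ME-180 cervical cancer cells given 40 pM IL-6 alongside compound; SIE-controlled beta-lactamase reporter measured as 460/530 nm FRET emission ratio; on the % scale 0 is the no-effect control and ±100 the full control effect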). An outline of the steps: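 ME-180 cells carrying a SIE-driven beta-lactamase reporter are stimulated with 40 pM IL-6 for 5 h at 37C in the presence of compound. The 460/530 nm FRET substrate ratio is read after 2.5 h at RT. Data are normalised to 300 pM IL-6 and to 125 nM JAK inhibitor controls.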
In test [4] the target is Mitogen-activated protein kinase 10 (Mus musculus) (UniProt Q61831). As to the kind of experiment: JNK3 AlphaScreen Assay (AID 530; active means well fitted curve in either direction with a large enough effect, not every such curve was filed as active;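 further: kinase came from lysate of stimulated human HepG2 cells; signal reports phosphorylation of biotinylated GST-cJun 1-79 at Ser73 with 10 µM ATP; on the % scale 0 is the no-effect control and ±100 the full control effect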). An outline of the steps:
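JNK3 came from HepG2 lysates pre-activated with IL-1beta and TNF-alpha and phosphorylated biotinylated GST-cJun (1-79) at 10 uM ATP, pH 7.6, room temperature. Compounds were titrated. AlphaScreen signal used anti-phospho-cJun (Ser73) antibody.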
For orientation: Alpha assays give light when donor and acceptor beads are brought close together.

Test [5] is described as follows: qHTS Assay for Lipid Storage Modulators (AID 1519; calls by dose curve). The following applies: Drosophila S3 cells, BODIPY lipid droplet/cell ratio, laser cytometry, cells loaded with oleic acid; for activity change, negative = inhibition: at 25.7 µM (top of the series). An outline of the steps:
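Cells seeded at 5,000 per well were treated with compounds over a concentration series and loaded with oleic acid (400 uM, as added). Lipid droplet fluorescence (488 nm excitation, 500-530 nm channel) was read by laser-scanning cytometry and normalized to 20 uM Triacsin C.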
Background: Quantitative high-throughput screening tests each substance at several concentrations.

For test [6], the target named is Glucocorticoid receptor (Homo sapiens) (UniProt P04150). Nature of the test: GR-GFP Redistribution (AID 450;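 active means compounds whose dose series gives a full or clear partial fitted curve of increased nuclear translocation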; further: potency means the concentration at half of the fitted maximal effect). The following applies: U2OS GR-GFP nuclear translocation, laser cytometry, 2 h.
Test [7] has the same target. As to the kind of experiment: GR-EFC Redistribution (AID 451; calls by dose curve; further: potency means the concentration at half of the fitted maximal effect). As to conditions: CHO-K1 GR-EFC translocation, beta-gal luminescence, 2 h. An outline of the steps: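 CHO-K1 cells stably expressing nuclear-localized β-gal enzyme acceptor and GR fused C-terminally to the enzyme donor fragment; ligand-driven nuclear translocation restores β-gal by complementation. Compounds titrated up to 46 uM final, 2 h at 37 °C; luminescence read.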

Test [8] has as its target ATP-dependent 6-phosphofructokinase (Trypanosoma brucei brucei) (UniProt O15648). Nature of the test: qHTS Assay to Find Inhibitors of T. brucei phosphofructokinase: hit validation (AID 492961). An outline of the steps: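 PFK 1.25 nM, F6P 0.5 mM, ATP 0.1 mM, MgCl2 5 mM, 0.1 M TEA pH 8.0, Tween20 0.01%, BSA 0.1%; 45 min RT. ADP-Glo two-step detection, luminescence. qHTS titration; curve fitting with curve-class categorization.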

Test [9] deals with Ubiquitin carboxyl-terminal hydrolase 1 (Homo sapiens) (UniProt O94782). Nature of the test: Inhibitors of USP1/UAF1: Pilot qHTS (AID 504865).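 Further: rhodamine fluorescence freed from ubiquitin-rhodamine substrate followed over time; top concentration of the series differs between compounds; on the % scale 0 is the no-effect control and ±100 the full control effect; nearly all actives have a fitted effect of over 35% in size.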 An outline of the steps: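 USP1/UAF1 complex at 1 nM preincubated 15 min at room temperature with compound, then Ub-Rho substrate added at 150 nM final. Fluorescence (480/540 nm) read kinetically in 50 mM HEPES pH 7.8, 0.5 mM EDTA, 1 mM TCEP, 0.1 mg/ml BSA, 0.01% Tween-20.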

Test [10] addresses Luciferin 4-monooxygenase (Photinus pyralis) (UniProt P08659). As to the kind of experiment: Biochemical firefly luciferase enzyme assay for NPC (AID 624030).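 Further: purified P. pyralis luciferase at 10 nM with luciferin and ATP substrate; 0% = DMSO and -100% = full luciferase inhibition by PTC124 control; nearly all actives have a fitted effect of over 70% in size.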 An outline of the steps: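 Counter-screen for direct inhibition of the luciferase enzyme by approved-drug library compounds, run at 10 nM enzyme in 50 mM Tris acetate (final). Luminescence was read within 5 min of enzyme-buffer addition and normalized to PTC124 versus DMSO (0%).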

Test [11] can be described thus: qHTS profiling for inhibitors of Plasmodium falciparum proliferation (AID 504749).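 Further: 0% = DMSO vehicle and full inhibition = artemisinin control; nearly all actives have a fitted effect of over 60% in size.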 The following applies: P. falciparum in erythrocytes, SYBR Green DNA, 72 h. Summed up:
(§1)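 P. falciparum-infected erythrocytes (0.3% parasitemia, 2.5% hematocrit final) were exposed to compounds for 72 h at 37 C in 5% CO2, then lysed with SYBR Green buffer overnight at room temperature; parasite DNA fluorescence was normalized to artemisinin and DMSO controls.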

A further test deals with C2A. The description is as above. As to conditions: P. falciparum in erythrocytes, SYBR Green DNA, 72 h; series mostly up to 12.8 µM. An outline of the steps: as §1
A further test relates to CP217. Described as above. As to conditions: P. falciparum in erythrocytes, SYBR Green DNA, 72 h; series mostly up to 12.8 µM. Summed up: as §1
Another test concerns CP238. The test is described as above. As to conditions: P. falciparum in erythrocytes, SYBR Green DNA, 72 h; series mostly up to 12.8 µM. Summed up: as §1
The test system of another test is CP250. The test is described as above. The following applies: P. falciparum in erythrocytes, SYBR Green DNA, 72 h; series mostly up to 12.8 µM. Summed up:
as §1

The test system of a further test is CP252. Described as above. As to conditions: P. falciparum in erythrocytes, SYBR Green DNA, 72 h; series mostly up to 12.8 µM. Summed up: as §1
In the next test the test system is FAB9. The test is described as above. As to conditions: P. falciparum in erythrocytes, SYBR Green DNA, 72 h; series mostly up to 12.8 µM. Summed up: as §1
The subject of another test is HB3. Described as above. The following applies: P. falciparum in erythrocytes, SYBR Green DNA, 72 h; series mostly up to 12.8 µM. Summed up:
as §1

The subject of a further test is SC27B. The test is described as above. The following applies: P. falciparum in erythrocytes, SYBR Green DNA, 72 h; series mostly up to 12.8 µM. An outline of the steps: as §1
The target in test [12] is 3',5'-cyclic-AMP phosphodiesterase 4B (Homo sapiens) (UniProt Q07343). Nature of the test: qHTS Assay for Inhibitors of PDE-IV (AID 607; active means well fitted activation curve with a large enough effect in the main read-out, with a control signal flat, not every such curve was filed as active; further: % of control where 0% means no effect). An outline of the steps: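 HEK293 ACTOne cells with CNG channel (1000/well), endogenous PDE4; membrane potential dye, compounds up to 22.9 uM final. Fluorescence Ex 535/Em 590; RO 20-1724 (100 uM final) as reference.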
Where [13] appears, read: measured here: cell count channel max response.
The mark [14] stands for this setting: measured here: lipid channel max response.
Setting [15] is: at 12.8 µM (top of the series), parasite line A.
The mark [16] stands for this setting: at 12.8 µM (top of the series), parasite line B.

SMILES strings stand for the structures. Records with an inconclusive call do not appear. Calls of active or inactive are those of the source. Unless noted, the call rests on the fitted dose curve; in most records, active means well fitted curve in the direction sought with a large enough effect; inconclusive means small, poorly fitted or top-dose-only effect, or another doubt; inactive means no such curve, though single readings can be large; an effect the other way counts as inactive or inconclusive.

Sequence of Glucocorticoid receptor (Homo sapiens) (P04150 whole entry, looked up, the tested form may be a part): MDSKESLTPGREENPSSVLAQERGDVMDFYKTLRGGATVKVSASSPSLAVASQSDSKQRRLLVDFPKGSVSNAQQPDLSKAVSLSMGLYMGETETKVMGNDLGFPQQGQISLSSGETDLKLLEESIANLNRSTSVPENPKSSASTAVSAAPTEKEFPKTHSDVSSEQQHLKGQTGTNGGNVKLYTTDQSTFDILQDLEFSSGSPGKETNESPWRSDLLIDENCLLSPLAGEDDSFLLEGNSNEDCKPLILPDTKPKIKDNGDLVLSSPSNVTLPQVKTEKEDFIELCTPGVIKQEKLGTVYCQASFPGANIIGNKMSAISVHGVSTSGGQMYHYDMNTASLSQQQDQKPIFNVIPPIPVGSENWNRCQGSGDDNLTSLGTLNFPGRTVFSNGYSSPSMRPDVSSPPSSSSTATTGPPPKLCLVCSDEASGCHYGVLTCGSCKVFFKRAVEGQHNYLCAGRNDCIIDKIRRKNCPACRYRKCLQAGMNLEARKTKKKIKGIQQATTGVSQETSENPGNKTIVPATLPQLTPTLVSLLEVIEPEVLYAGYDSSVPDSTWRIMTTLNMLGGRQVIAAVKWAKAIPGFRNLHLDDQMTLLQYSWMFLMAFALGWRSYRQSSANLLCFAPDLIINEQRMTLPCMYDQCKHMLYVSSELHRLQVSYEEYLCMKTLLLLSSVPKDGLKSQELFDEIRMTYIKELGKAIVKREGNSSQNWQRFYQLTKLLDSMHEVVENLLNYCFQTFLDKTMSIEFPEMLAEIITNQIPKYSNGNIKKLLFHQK
Sequence of ATP-dependent 6-phosphofructokinase (Trypanosoma brucei brucei) (O15648 whole entry, looked up): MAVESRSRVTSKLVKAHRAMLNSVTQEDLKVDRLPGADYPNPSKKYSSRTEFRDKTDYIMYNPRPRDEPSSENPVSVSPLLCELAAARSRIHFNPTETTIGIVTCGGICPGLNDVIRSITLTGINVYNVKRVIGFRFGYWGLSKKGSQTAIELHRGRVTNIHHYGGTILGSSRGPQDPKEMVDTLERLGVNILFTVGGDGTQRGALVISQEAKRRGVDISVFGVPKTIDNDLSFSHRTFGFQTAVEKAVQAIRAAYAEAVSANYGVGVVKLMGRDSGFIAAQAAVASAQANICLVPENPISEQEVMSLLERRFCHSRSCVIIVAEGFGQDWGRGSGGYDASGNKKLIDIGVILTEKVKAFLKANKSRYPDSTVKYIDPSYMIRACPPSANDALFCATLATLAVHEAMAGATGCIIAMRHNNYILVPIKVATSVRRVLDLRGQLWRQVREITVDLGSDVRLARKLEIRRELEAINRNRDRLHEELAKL
Sequence of Luciferin 4-monooxygenase (Photinus pyralis) (P08659 whole entry, looked up): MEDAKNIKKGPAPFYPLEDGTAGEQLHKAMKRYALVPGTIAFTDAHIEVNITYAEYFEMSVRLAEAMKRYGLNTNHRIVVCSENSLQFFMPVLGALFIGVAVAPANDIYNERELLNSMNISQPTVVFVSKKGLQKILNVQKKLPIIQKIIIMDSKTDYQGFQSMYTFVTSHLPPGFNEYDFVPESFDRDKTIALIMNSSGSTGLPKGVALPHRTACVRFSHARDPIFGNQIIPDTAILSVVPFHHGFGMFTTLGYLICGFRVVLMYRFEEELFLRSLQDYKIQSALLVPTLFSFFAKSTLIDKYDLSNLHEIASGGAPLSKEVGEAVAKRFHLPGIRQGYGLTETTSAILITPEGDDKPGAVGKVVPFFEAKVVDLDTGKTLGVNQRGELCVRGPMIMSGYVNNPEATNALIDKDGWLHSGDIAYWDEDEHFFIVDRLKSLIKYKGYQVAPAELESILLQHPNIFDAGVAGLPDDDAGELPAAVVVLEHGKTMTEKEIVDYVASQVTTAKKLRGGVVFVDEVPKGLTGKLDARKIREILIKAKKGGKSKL
Sequence of Ubiquitin carboxyl-terminal hydrolase 1 (Homo sapiens) (O94782 whole entry, looked up): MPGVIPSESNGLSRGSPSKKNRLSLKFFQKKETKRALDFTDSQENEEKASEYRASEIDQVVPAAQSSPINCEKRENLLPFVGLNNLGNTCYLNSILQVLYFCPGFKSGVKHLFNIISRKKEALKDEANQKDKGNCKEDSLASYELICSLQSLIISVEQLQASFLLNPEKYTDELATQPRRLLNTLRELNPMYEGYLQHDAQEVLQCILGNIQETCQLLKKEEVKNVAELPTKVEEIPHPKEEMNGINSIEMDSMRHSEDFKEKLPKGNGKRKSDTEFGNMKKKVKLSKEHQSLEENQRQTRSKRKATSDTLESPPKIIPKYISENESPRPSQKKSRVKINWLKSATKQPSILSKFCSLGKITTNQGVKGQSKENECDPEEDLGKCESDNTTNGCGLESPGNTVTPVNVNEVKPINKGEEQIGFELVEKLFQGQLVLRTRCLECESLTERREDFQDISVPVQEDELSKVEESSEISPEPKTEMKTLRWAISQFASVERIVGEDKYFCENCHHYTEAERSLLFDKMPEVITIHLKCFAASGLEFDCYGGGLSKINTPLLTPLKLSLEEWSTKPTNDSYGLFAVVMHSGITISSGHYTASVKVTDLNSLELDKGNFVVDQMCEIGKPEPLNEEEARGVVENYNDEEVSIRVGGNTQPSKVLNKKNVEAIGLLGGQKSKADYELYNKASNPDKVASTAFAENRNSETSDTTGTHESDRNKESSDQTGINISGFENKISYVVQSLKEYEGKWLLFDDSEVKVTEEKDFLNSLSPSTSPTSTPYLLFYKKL
Sequence of 3',5'-cyclic-AMP phosphodiesterase 4B (Homo sapiens) (Q07343 whole entry, looked up): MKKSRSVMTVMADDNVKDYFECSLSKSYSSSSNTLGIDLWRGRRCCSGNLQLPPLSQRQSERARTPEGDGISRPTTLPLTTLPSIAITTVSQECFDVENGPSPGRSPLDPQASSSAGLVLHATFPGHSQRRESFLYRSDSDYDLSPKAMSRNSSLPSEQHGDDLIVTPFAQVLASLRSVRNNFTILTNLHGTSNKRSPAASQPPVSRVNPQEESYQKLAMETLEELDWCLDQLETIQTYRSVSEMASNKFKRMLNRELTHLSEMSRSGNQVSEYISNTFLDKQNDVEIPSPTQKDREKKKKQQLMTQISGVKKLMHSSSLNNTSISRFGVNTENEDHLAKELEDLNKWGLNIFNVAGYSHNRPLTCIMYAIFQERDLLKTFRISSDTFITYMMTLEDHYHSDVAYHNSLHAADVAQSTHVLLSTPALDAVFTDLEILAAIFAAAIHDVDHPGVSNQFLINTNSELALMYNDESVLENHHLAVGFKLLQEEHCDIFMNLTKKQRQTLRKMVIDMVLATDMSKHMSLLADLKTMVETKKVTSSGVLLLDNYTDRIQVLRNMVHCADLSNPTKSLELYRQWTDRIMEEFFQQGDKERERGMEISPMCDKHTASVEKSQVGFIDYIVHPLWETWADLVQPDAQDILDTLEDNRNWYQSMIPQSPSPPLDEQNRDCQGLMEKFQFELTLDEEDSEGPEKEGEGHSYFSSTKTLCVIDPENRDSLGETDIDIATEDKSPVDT

Turning to `C[C@@]12C=CC(=O)C=C1CC[C@H]1[C@H]3CC[C@](O)(C(=O)CO)[C@]3(C)CC(=O)[C@@H]12`, the call in test [1] and in [3] was inactive. For the same compound, the activity change, negative = inhibition in test [2] is -19.6% (inactive); in test [5], -0.593% (inactive). Also, in [4], the Potency entry is “inactive”. The max response in test [5] (setting [13]) came out at 0.532%; in test [5] (setting [14]), 0.96%.

Consider `CCN(CCCCOC(=O)c1ccc(OC)c(OC)c1)[C@@H](C)Cc1ccc(OC)cc1`, for which the compound was called inactive in test [1], in [3] and in test [8]. In addition, the Potency in test [6] and in test [7] was > 20.6 µM (inactive) in each case. Besides, the Potency result (in test [4]; in test [9]; in test [10]; in the test with C2A; with CP217; in the test on CP238) was “inactive” throughout. In addition, the Potency entry with CP250, in the test with CP252, in the test on FAB9, in the test on HB3 and in the test with SC27B was “inactive” throughout. The activity change, negative = inhibition in [5] was -1.1% (inactive). Also, the max response in test [5] (setting [13]) was -7.41%; in test [5] (setting [14]), -6.28%. The activity, negative = inhibition in [11] (setting [15]) was -10.8% (inactive); in test [11] (setting [16]), -8.1% (inactive).

Take `Nc1nc(=S)c2ncn([C@H]3O[C@@H](CO)[C@@H](O)[C@@H]3O)c2[nH]1`: the compound was classed as inactive in test [1], in [3] and in test [12]. Moreover, the Potency in test [7] was > 20.6 µM (inactive). In addition, the Potency result in test [4] and in test [9] was “inactive” each time. In addition, in test [5], the activity change, negative = inhibition is -1.4% (inactive). Further, the max response is 2.2% in [5] (setting [13]) and -3.95% in test [5] (setting [14]).

Take `Cc1ccsc1/C=C\C1=NCCCN1C`: the call in [1], in [3] and in test [8] was inactive. Moreover, the Potency in test [6] and in [7] was > 20.6 µM (inactive) in each case. Also, the Potency result (in test [4]; in [10]; with C2A; in the test with CP217; with CP238; in the test on CP250) was “inactive” in each case. The Potency result with CP252, in the test with FAB9, in the test on HB3 and with SC27B was “inactive” in each case. Also, the activity change, negative = inhibition in test [5] is -1.64% (inactive). Moreover, the max response in [5] (setting [13]) was -9.18%; in test [5] (setting [14]), -10.2%. Moreover, the activity, negative = inhibition is 10.5% (inactive) in test [11] (setting [15]) and 9.61% (inactive) in [11] (setting [16]).

Consider `c1ccc2c(c1)CCC[C@@H]2C1=NCCN1`, for which the compound was called inactive in [1], in test [12] and in test [8]. Further, the values for the activity change, negative = inhibition in [2] and in [5] were 4.55% (inactive) and 1.29% (inactive), respectively. Moreover, the Potency entry (in test [4]; in [9]; in test [10]; in the test on C2A; in the test with CP217; in the test with CP238) was “inactive” in each case. Besides, the Potency entry with CP250, with CP252, with FAB9, with HB3 and with SC27B was “inactive” in each case. Besides, the figures for the max response in [5] (setting [13]) and in test [5] (setting [14]) were 4.77% and 6.92%, respectively. Moreover, the activity, negative = inhibition in [11] (at 28.7 µM (top of the series), parasite line A) is 13.7% (inactive); in test [11] (at 28.7 µM (top of the series), parasite line B), -0.664% (inactive).
